Reference: PubChem BioAssay (EPA / NIEHS)
Records with an inconclusive call do not appear. Active and inactive are the calls of the source. How the source made its calls: active means hit-call score of the fitted dose curve at least 0.9, where 1 is the maximum; inconclusive means response in the unintended direction; inactive means score below 0.9.

Columns and labels:
[1] = ATG_XTT_Cytotoxicity: Cytotoxicity Assessment in the Attagene TRANS-FACTORIAL HepG2 Assay (AID 2283584);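 on AC50: cells exposed to compound for 24 h before reading; active means loss of viability signal versus DMSO baseline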
Procedure, shortened: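 HepG2 human liver cells, transiently transfected with multiple GAL4-UAS reporter units, were dosed and read at 24 h by XTT as cell number. Loss of signal was fitted relative to DMSO negative control baseline.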

[2] = TOX21_p53_BLA_p2_viability: Viability Assessment in the Tox21 HCT-116 p53 Agonism Beta-lactamase Assay, Phase 2 (AID 2283591);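 further: compound exposure lasted 16 h at 37 °C; actives lower the ATP signal meaning cytotoxicity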
Procedure, shortened: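 HCT116 p53-bla cells, 4000/well, dosed after 5 h plating (217-fold dilution of DMSO stocks) and incubated 16 h at 37C. Viability taken as cellular ATP by CellTiter-Glo luminescence after 30 min RT; signal loss marks cytotoxicity.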

[3] = biological target: Cellular tumor antigen p53 (Homo sapiens) (UniProt P04637); assay: TOX21_p53_BLA_p2_ratio: Tox21 HCT-116 p53 Agonism Beta-lactamase Assay, Ratio, Phase 2 (AID 2283592)
Procedure, shortened: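 HCT116 cells carrying a p53-responsive beta-lactamase reporter were plated, incubated 5 h at 37C, then dosed with compounds in DMSO (217-fold dilution) for 16 h. CCF4-AM substrate was added for 2 h at room temperature; the 460/530 nm emission ratio gave gain-of-signal activity relative to DMSO.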

[4] = TOX21_p53_BLA_p3_viability: Viability Assessment in the Tox21 HCT-116 p53 Agonism Beta-lactamase Assay, Phase 3 (AID 2283593);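 further: cells exposed to compound for 16 h before reading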
Procedure, shortened: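 HCT116 cells, 4000/well, dosed 5 h after plating by pin transfer (217-fold dilution from DMSO stock) and incubated 16 h at 37C, 5% CO2. Viability read as ATP luminescence with CellTiter-Glo after 30 min at room temperature.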

[5] = biological target: Cellular tumor antigen p53 (Homo sapiens) (UniProt P04637); assay: TOX21_p53_BLA_p3_ratio: Tox21 HCT-116 p53 Agonism Beta-lactamase Assay, Ratio, Phase 3 (AID 2283596)
Procedure, shortened: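 HCT116 p53-bla cells (4000/well) given compound in DMSO (217-fold dilution) after 5 h, incubated 16 h at 37C. CCF4-AM substrate 2 h at room temperature; 460/530 nm emission ratio, gain fitted against DMSO.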

[6] = biological target: Cellular tumor antigen p53 (Homo sapiens) (UniProt P04637); assay: TOX21_p53_BLA_p5_ratio: Tox21 HCT-116 p53 Agonism Beta-lactamase Assay, Ratio, Phase 5 (AID 2283599)
Procedure, shortened: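 HCT-116 p53-bla cells (4000/well) plated 5 h, dosed with compound (217-fold DMSO dilution) for 16 h at 37 C; CCF4-AM substrate 2 h at room temperature. Activity is the 460/530 nm emission ratio (405 nm excitation), fitted in gain-of-signal direction versus DMSO.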

[7] = TOX21_p53_BLA_p5_viability: Viability Assessment in the Tox21 HCT-116 p53 Agonism Beta-lactamase Assay, Phase 5 (AID 2283600)
Procedure, shortened: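 Cells were plated at 4000/well, rested 5 h at 37C, then given compounds in DMSO (217-fold dilution) for 16 h at 37C, 5% CO2. Following the CCF4-AM beta-lactamase read, CellTiter-Glo was added and luminescence was read after 30 min at room temperature.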

[8] = TOX21_p53_BLA_p4_viability: Viability Assessment in the Tox21 HCT-116 p53 Agonism Beta-lactamase Assay, Phase 4 (AID 2283597);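 further: hits lower the luminescence signal meaning cytotoxicity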
Procedure, shortened: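 HCT116 p53-bla cells (4000/well) rested 5 h at 37C, then received compounds in DMSO (217-fold dilution) for 16 h at 37C, 5% CO2. CellTiter-Glo was added after the CCF4-AM read, and luminescence was read after 30 min at room temperature.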

Sequence of Cellular tumor antigen p53 (Homo sapiens) (P04637 whole entry, looked up): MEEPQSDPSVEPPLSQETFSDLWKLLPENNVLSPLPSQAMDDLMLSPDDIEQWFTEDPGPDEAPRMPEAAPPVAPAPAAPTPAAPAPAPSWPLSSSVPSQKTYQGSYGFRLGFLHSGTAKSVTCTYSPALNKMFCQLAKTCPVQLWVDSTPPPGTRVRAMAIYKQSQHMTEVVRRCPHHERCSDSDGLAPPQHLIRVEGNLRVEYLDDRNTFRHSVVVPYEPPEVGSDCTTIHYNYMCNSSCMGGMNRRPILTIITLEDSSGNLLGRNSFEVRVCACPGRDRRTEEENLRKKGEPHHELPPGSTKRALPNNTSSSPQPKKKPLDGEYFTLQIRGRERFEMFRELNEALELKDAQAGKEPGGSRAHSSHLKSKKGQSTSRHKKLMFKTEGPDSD

Structure (SMILES)	outcome [1]	outcome [2]	outcome [3]	outcome [4]	outcome [5]	outcome [6]	outcome [7]	outcome [8]	AC50 [1]	AC50 [2]	AC50 [4]	AC50 [5]
CCCCN(CCCC)C(=O)N(CCCC)CCCC	inactive	inactive	inactive	inactive	inactive	inactive	inactive					
CC1(C)O[C@@H]2C[C@H]3[C@@H]4CCC5=CC(=O)C=C[C@]5(C)[C@@]4(F)[C@@H](O)C[C@]3(C)[C@]2(C(=O)CO)O1	inactive	inactive	inactive	inactive	inactive	inactive	inactive					
CC1C2CC(CC2C2CCCC(O)C2)C1(C)C (configuration not stated)	inactive	inactive	inactive	inactive	inactive	inactive	inactive					
CCC1(c2ccccc2)C(=O)NCNC1=O	inactive	inactive	inactive	inactive	inactive		inactive					
CCN(CCN)c1cccc(C)c1	inactive	inactive	inactive	inactive		inactive	inactive	inactive				
CC(=O)CC(=O)Nc1ccc(C)cc1C	inactive	inactive	inactive	inactive	inactive		inactive	inactive				
CCCCCCCCC=CCCCCCCCC1=NCCN1CCO			inactive			inactive	inactive		16.1 µM (active)	46.1 µM (active)	77.4 µM (active)	87.1 µM (active)
O=C1c2ccccc2C(=O)c2c(O)ccc(O)c21	inactive	inactive	inactive	inactive	inactive	inactive	inactive					
CC1(C)O[C@@H]2[C@@H](CO[C@@]3(COS(N)(=O)=O)OC(C)(C)O[C@@H]23)O1	inactive	inactive	inactive	inactive	inactive		inactive	inactive				
CCC(C)=O	inactive	inactive	inactive	inactive				inactive				
